Several values for one entry are separate records, joined by “and”; a condition that tells them apart may be missing. Equal entries are not always repeated. The campaign covered roughly 350,000 compounds. About 2,100 (0.6%) were called active. Another 1% or so got no clear call; they are omitted.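 How the source made its calls: active means activity change of -60% or lower, but not beyond a set lower limit; inconclusive means change between -60% and -40%, or beyond the set limit; inactive means change above -40%.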 The list comes from a sample in which actives are over-represented; it also holds similar structures and randomly drawn compounds. Some compounds were tested as several samples or in several runs, with calls that do not always agree.

Sequence of Relaxin receptor 1 (Homo sapiens) (Q9HBX9 whole entry, looked up): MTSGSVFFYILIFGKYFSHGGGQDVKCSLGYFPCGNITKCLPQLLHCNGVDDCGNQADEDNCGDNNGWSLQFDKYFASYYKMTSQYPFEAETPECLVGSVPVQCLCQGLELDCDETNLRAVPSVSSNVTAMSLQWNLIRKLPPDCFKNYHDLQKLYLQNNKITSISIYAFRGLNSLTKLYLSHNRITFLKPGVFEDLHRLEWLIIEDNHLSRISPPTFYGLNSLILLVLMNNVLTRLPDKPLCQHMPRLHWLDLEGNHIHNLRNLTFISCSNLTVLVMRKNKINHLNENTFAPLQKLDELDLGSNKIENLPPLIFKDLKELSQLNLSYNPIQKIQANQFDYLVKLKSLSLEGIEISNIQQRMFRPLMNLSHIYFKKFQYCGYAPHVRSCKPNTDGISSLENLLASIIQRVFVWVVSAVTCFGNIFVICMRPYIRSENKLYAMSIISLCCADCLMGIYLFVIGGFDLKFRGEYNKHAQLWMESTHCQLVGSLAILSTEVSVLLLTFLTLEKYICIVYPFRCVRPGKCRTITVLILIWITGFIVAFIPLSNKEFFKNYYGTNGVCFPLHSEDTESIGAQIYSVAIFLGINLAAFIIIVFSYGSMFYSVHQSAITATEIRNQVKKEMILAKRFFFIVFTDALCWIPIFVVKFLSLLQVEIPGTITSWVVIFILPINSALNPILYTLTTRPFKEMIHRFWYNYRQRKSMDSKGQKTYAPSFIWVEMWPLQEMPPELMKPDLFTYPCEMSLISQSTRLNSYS

The target of this test is Relaxin receptor 1 (Homo sapiens) (UniProt Q9HBX9). The experiment in a line: qHTS Assay for Antagonists of the Relaxin Receptor RXFP1. The settings on record: HEK293-RXFP1, relaxin-stimulated cAMP HTRF, 30 min; at 57.5 µM; stronger effect = lower value. The source says:
The relaxin hormone is involved in the variety of biological functions in normal tissues and diseases. The role of relaxin is well-established in female reproduction and parturition, mammary gland and endometrial development, maintenance of myometrial quiescence during pregnancy. Relaxin signaling through its G protein-coupled receptor (GPCR) RXFP1 results in ECM remodeling through regulation of collagen deposition, cell invasiveness, proliferation and overall tissue homeostasis. […] Recombinant human relaxin (rhRlx) is currently being tested in clinical trials as a protective agent in congestive heart failure, in treating severe preeclampsia, and as an anti-fibrotic agent in various organs. […] Upon relaxin binding RXFP1 activation leads to the activation of adenylate cyclase (AC) via G?s. cAMP will activate PKA, which phosphorylates many signaling proteins. Thus, detection of cAMP increase is an easy and reliable indication of relaxin receptor activation. To screen for antagonists of the relaxin receptor, a HEK293T cell line stably transfected with RXFP1 was used. RXFP1 activation by relaxin in presence of various concentrations of tested compounds was assayed by changes in cAMP levels as detected with a time-resolved fluorescence energy transfer (TR-FRET) cAMP detection kit.
For the primary screening, we used HTRF(R) (Homogenous Time-Resolved Fluorescence) cAMP HiRange assay (Cisbio Bioassays, 62AM6PEJ). Presence of cAMP in the cell lysate disrupts binding between the Cryptate-labeled anti-cAMP and d2-labeled cAMP pair, leading to a decrease in TR-FRET signal. The libraries were screened at two doses (57microM and 11microM), followed by a confirmation of the hits at 7-point serial dilution in the range of final concentrations [57microM - 78nM]. Data were normalized to the controls for basal activity (buffer only) and 100% activity (5 nM porcine relaxin). The EC50 values were determined from concentration-response data modeled with the standard Hill equation. NCGC Assay Protocol Summary: HiHEK (Hawaiian HEK293 LGR7 stably transfected with human RXFP1) were grown in the following media: DMEM+10%FBS+Pen/Strep + Geneticin (1mg/ml). For the assay, the cells were seeded in DMEM+Pen/Strep (with no serum & selective antibiotics) at 2,100 cells/ 3microl/well with MultiDrop Combi dispenser (Thermo Scientific, Logan, UT) onto white tissue culture treated solid bottom1536-well plates (Greiner #789173-F) and allowed to attach/recover overnight at 37 degrees C, 5% CO2. Next, 23nl/well of compound solutions in DMSO were transferred into wells with a pintool (Kalypsis, San Diego, CA). […] EC80 (relaxin at 50pM final concentration) was dispensed to the rest of the plate except columns 1&2 which were used as a negative control (EC0, buffer only), 1microl/well also. The cells were stimulated by relaxin in the presence of compounds for 30 minutes at 37 degrees C, 5% CO2. The detection reagents were prepared individually by dilution in Lysis buffer (supplied with the assay kit) just prior to dispensing. 1microl/well of cAMP-d2 and 1microl/well anti-cAMP-Eu3+-Cryptate antibodies were added simultaneously with BioRAPTR FRDtrade mark Workstation (Beckman Coulter). The plates were incubated at ambient temperature for 30 minutes and, then, FRET signal was read on Envision plate reader (PerkinElmer, Waltham, MA), at wavelengths 340nm (excitation), 615nm & 665nm (emission of donor and acceptor channels respectively).
Turning to `COc1ccc(Cl)cc1N(CC(=O)N/N=C/c1ccc(OCC(N)=O)cc1)S(C)(=O)=O`, the activity change, negative = inhibition was -77.6% (active). Under `CCCCN1C(=O)C(C)=C(C)C1OCCc1ccc(OC)c(OC)c1` (stereo not given) stands -1.03% (inactive). On to `Cc1ccc(Cl)cc1NC(=O)C(C)n1nnc2sc(-c3ccccc3)cc2c1=O` (stereo not given), for which the activity change, negative = inhibition is -12.2% (inactive). The figure for `CC(C)c1ccc(NC(=O)c2ccc3c(O)c(S(=O)(=O)c4ccccc4)c(=O)[nH]c3c2)cc1` is -14% (inactive).

Regarding `Cc1ccc(Cl)cc1N1CCN(C(=O)c2cccn3c(=O)c4cc(Cl)ccc4nc23)CC1`, the activity change, negative = inhibition was 3.52% (inactive). For the compound `COc1cc(Cl)c(NC(=O)CC(C)S(=O)(=O)c2cc3c(cc2C)NC(=O)CO3)c(OC)c1` (stereo not given), the activity change, negative = inhibition is 0.439% (inactive). The figure for `COC(=O)/C=C(/C)N` is 5.99% (inactive). Consider `CC(C)Cn1c(=O)c2ccccc2n2c(CCC(=O)NCc3ccccn3)nnc12`, for which the activity change, negative = inhibition was 1.58% (inactive). As for `Cc1ccccc1CN1C(=O)c2ccccc2Sc2ccc(C(=O)NCCCN3CCOCC3)cc21`, the activity change, negative = inhibition was -22.1% (inactive) and -63.9% (active). The figure for `CCCCNC(=O)c1ccc(-n2c(=S)[nH]c3ccccc3c2=O)cc1` is -80.7% (active). The figure for `CCN(CC)CCCNC(=O)c1ccc2c(=O)n(Cc3ccc4c(c3)OCO4)c(=S)[nH]c2c1` is -14.7% (inactive); for `CC(=O)c1c(C)[nH]c(=S)c(C#N)c1-c1ccc(F)cc1` it is 7.17% (inactive). Consider `CCc1nnc(NC(=O)c2ccco2)s1`, for which the activity change, negative = inhibition was 0.195% (inactive).

For `O=S(=O)(NCCS(=O)(=O)N1CCN(c2ccccc2)CC1)c1ccc(F)cc1`, the activity change, negative = inhibition is -74.9% (active). Under `CCN(C(=O)CN1C(=O)/C(=C/c2ccc(F)cc2)SC1=S)C1CCS(=O)(=O)C1` (stereo not given) stands 5.31% (inactive). The figure for `COc1ccc(Cn2ccnc2SCC(=O)Nc2ccc3c(c2)OCO3)cc1` is -2.29% (inactive); for `Cc1ccc(C)c(Cn2c(C(=O)O)c(CNCc3cccs3)c3ccccc32)c1` it is -81.9% (active); for `O=C(NNC(=O)C1CCN(c2ncccn2)CC1)c1ccccc1` it is 0.68% (inactive). On to `CC(C)S(=O)(=O)c1oc(-c2ccc(F)cc2)nc1S(=O)(=O)c1ccc(F)cc1`, for which the activity change, negative = inhibition is -89.7% (active). For `O=C(NCCN1CCOCC1)c1ccc2c(c1)N(Cc1cccc(Cl)c1)C(=O)c1ccccc1S2(=O)=O`, the activity change, negative = inhibition was 2.8% (inactive). Under `CN1C(=O)c2ccccc2Sc2ccc(NC(=O)Cc3ccc(Cl)cc3)cc21` stands -36% (inactive). Under `CC(C)(CCl)C(=O)Nc1ccc(Sc2ccc(F)cc2)cc1` stands -28.2% (inactive). Under `Cc1cc(C)c2oc(C(=O)Nc3ccc(S(=O)(=O)N(C)c4ccccc4)cc3)cc(=O)c2c1` stands -2.14% (inactive).

In the case of `CCc1nc(-c2cc(S(=O)(=O)N3CCN(c4ccc(OC)cc4)CC3)ccc2OC)no1`, the activity change, negative = inhibition was 0.921% (inactive). Turning to `O=C(OCC(O)C(O)COC(=O)c1ccccc1)c1ccccc1` (stereo not given), the activity change, negative = inhibition is -12.8% (inactive). The figure for `Cc1ccc(C2C=C(c3ccc(Cl)cc3)Nc3nc(NC(=O)CCC(=O)O)nn32)cc1` (stereo not given) is -0.127% (inactive); for `CC(C)(C)NCc1cc(Br)ccc1OC1CCCC1` it is -6.03% (inactive); for `Cc1cccc(Nc2cc(C)nc(-n3nc(C)cc3C)n2)c1` it is -6.69% (inactive). For the compound `O=C1/C(=C/c2ccc(F)cc2)SC(=S)N1CCCC(=O)N1CCCCC1CCO` (stereo not given), the activity change, negative = inhibition was -99.6% (active). With `CCn1c(CSc2nc(C)cc(C)n2)nnc1SCC(N)=O`, the activity change, negative = inhibition was 13.9% (inactive). Under `COC(=O)/C=C\C(=O)Nc1cccc([N+](=O)[O-])c1` stands -90.5% (active). In the case of `Cc1ccc(CN2CCC(CNC(=O)c3cnn(-c4ccccc4Cl)c3C3CCN(C(=O)OC(C)(C)C)CC3)CC2)cc1`, the activity change, negative = inhibition is -35.3% (inactive).

As for `O=C(Nc1ccccc1Cl)N1CCC(CN2CCCC2)CC1`, the activity change, negative = inhibition is 2.65% (inactive). The figure for `O=C(NNc1nc(N2CCCC2)nc(N2CCCC2)n1)c1ccccc1` is -63.3% (active); for `Cc1ccc(CCNC(=O)c2nnc(Cc3cccc(F)c3)o2)cc1` it is -3.15% (inactive). As for `Cc1cc(C)cc(NC(=O)Cn2nc(N3CCN(c4ccccc4)CC3)ccc2=O)c1`, the activity change, negative = inhibition is -7.03% (inactive). The figure for `O=C(N/N=C/c1ccc(O)c(O)c1)C1c2ccccc2Oc2ccccc21` is -17.9% (inactive); for `O=C(CSc1nccn1-c1ccc(F)cc1)Nc1cccc2ccccc12` it is 1.1% (inactive). Regarding `CCOC(=O)c1ccc(NC(=O)c2c(NCc3cccs3)sc3c2CCCC3)cc1`, the activity change, negative = inhibition was -24.5% (inactive). Regarding `CCOC(=O)C1Cn2c(nc3c(c2=O)C(C)(CC)Cc2ccccc2-3)S1` (stereo not given), the activity change, negative = inhibition is -6.89% (inactive). Under `Cc1cccc(NC(c2cccc(F)c2)c2ccc3ccc(C)nc3c2O)n1` (stereo not given) stands -1.75% (inactive); under `CCOC(=O)N1CCc2c(sc3c2c(=O)n(Cc2ccccc2)c(=O)n3CC(=O)Nc2cccc(C)c2)C1`, 4.91% (inactive). As for `CCCS(=O)(=O)c1c(Nc2ccccc2C)sc(C(=O)c2ccccc2)c1N`, the activity change, negative = inhibition was -38.6% (inactive). Under `Cc1ccc(-c2cc(C(=O)Oc3ccccc3Cl)no2)cc1C` stands -12.2% (inactive); under `Cn1cccc1/C=C1\SC(=O)N(CC(=O)Nc2ccc(F)cc2)C1=O`, -75.7% (active).
